In PubChem BioAssay (NCI):
Values joined by “and” are separate entries in the source; they are usually repeats but may differ in a detail not shown here. Identical values can stand only once. About 83,000 compounds went through this panel and 20% of them were active in at least one assay; those are over-represented in the sample as a whole.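 Note: values are percent growth. 100 is the growth of untreated cells, values between 100 and 0 indicate rising inhibition; between -100 and 0 indicates cell death.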 Active and inactive are the calls of the source. How the source made its calls: active means growth percent below 10; inactive means the rest.

What was measured:
Test in all cases: NCI-60 one-dose screen, 48 h (100 = growth as untreated, 0 = no growth, -100 = all killed)
T-47D breast = settings: 10 µM unless noted
BT-549 breast = settings: 10 µM unless noted
MDA-MB-435 melanoma = settings: 10 µM unless noted
SW-620 colon = settings: 10 µM unless noted
MCF7 breast = tested on: MCF7 breast
HCT-116 colon = settings: 10 µM unless noted
HCC-2998 colon = settings: 10 µM unless noted
KM12 colon = settings: 10 µM unless noted

Structure (SMILES)	growth (T-47D breast)	growth (BT-549 breast)	growth (MDA-MB-435 melanoma)	growth (SW-620 colon)	growth (MCF7 breast; 10 µM)	growth (HCT-116 colon)	growth (HCC-2998 colon)	growth (KM12 colon)	growth (MCF7 breast; 100 µM)
O=C1c2ccccc2C(=O)c2sc(Nc3ccc(Cl)cc3)nc21	29.2% (inactive)	75.9% (inactive)	-87.5% (active)	-40% (active)	-60.3% (active)	-36.6% (active)	57.6% (inactive)	60.1% (inactive)	–
O=Nc1ccccc1N=O	94.3% (inactive)	92.7% (inactive)	87.3% (inactive)	77.5% (inactive)	65.1% (inactive)	92.8% (inactive)	93.9% (inactive)	91.3% (inactive)	–
CN1c2ccccc2C(C)(C)C12C=Cc1cc(O)ccc1O2 (configuration not stated)	40.2% (inactive)	33.2% (inactive)	-66.4% (active)	46.9% (inactive)	5.47% (active)	67.9% (inactive)	83.2% (inactive)	18.7% (inactive)	–
COc1cc(/C=C/C(C)=O)ccc1O	97.2% (inactive) and 106% (inactive)	104% (inactive)	101% (inactive) and 106% (inactive)	104% (inactive) and 110% (inactive)	96.8% (inactive) and 98.8% (inactive)	104% (inactive) and 103% (inactive)	102% (inactive) and 104% (inactive)	90% (inactive) and 92.7% (inactive)	–
Nc1ccc(SSc2ccc(N)cc2)cc1	88.7% (inactive)	66.6% (inactive)	93.4% (inactive)	95.1% (inactive)	96.5% (inactive)	95.1% (inactive)	94.8% (inactive)	86.1% (inactive)	–
O=C(Nc1cccc(Br)c1)Oc1ccc(Cl)c2cccnc12	12.1% [100 µM] (inactive)	4.77% [100 µM] (active)	30.2% [100 µM] (inactive)	26.1% [100 µM] (inactive)	–	2.06% [100 µM] (active)	44.9% [100 µM] (inactive)	30.5% [100 µM] (inactive)	-30.3% (active)
CCOc1ccc(-c2nc3ccc(-c4nc5ccc(N6CCN(C)CC6)cc5[nH]4)cc3[nH]2)cc1	-69.4% (active)	-96.6% (active)	-96% (active)	-85.5% (active)	-90.3% (active)	-77.6% (active)	-95.3% (active)	-100% (active)	–
CNC(=O)N/N=C/c1ccc([N+](=O)[O-])o1	104% (inactive)	110% (inactive)	121% (inactive)	105% (inactive)	95.3% (inactive)	94.8% (inactive)	106% (inactive)	92.2% (inactive)	–
CC1=CC(O)C2CC1C2(C)C (configuration not stated)	96% (inactive) and 106% (inactive)	98.9% (inactive)	103% (inactive) and 97.3% (inactive)	105% (inactive) and 108% (inactive)	101% (inactive) and 98.9% (inactive)	103% (inactive)	95.4% (inactive) and 112% (inactive)	101% (inactive) and 114% (inactive)	–
Nc1ncnc2c1ncn2C1OC(CO)C(O)C1O (configuration not stated)	109% (inactive) and 9.96% (active) and 90.6% (inactive)	101% (inactive) and 47.6% (inactive) and 123% (inactive)	110% (inactive) and 103% (inactive) and 112% (inactive)	112% (inactive) and 85.1% (inactive) and 106% (inactive)	107% (inactive) and 10.7% (inactive) and 97% (inactive)	108% (inactive) and 65% (inactive) and 90% (inactive)	105% (inactive) and 31.2% (inactive) and 107% (inactive)	116% (inactive) and 112% (inactive) and 114% (inactive)	–
CCC(=O)Sc1ccccc1C(=O)Nc1ccc(Cl)cc1	45.1% (inactive)	10.2% (inactive)	25.9% (inactive)	17.5% (inactive)	19% (inactive)	25.8% (inactive)	85.7% (inactive)	64.9% (inactive)	–
N#Cc1ccc([N+](=O)[O-])o1	85.1% (inactive)	101% (inactive)	108% (inactive)	106% (inactive)	101% (inactive)	92.6% (inactive)	117% (inactive)	102% (inactive)	–
Oc1ccc(/C=N/NC(=S)Nc2ccccc2)nc1	12.6% (inactive)	44.8% (inactive)	31.5% (inactive)	39.4% (inactive)	16.4% (inactive)	21% (inactive)	5.05% (active)	11.3% (inactive)	–
CCC(CCCN(CC)CCc1ccccc1)OC(=O)c1cc(OC)c(OC)c(OC)c1 (configuration not stated)	77.8% (inactive)	99.6% (inactive)	100% (inactive)	82.9% (inactive)	85.9% (inactive)	75.3% (inactive)	96.4% (inactive)	96.6% (inactive)	–
COc1ccc(N=N/N=c2\sc3cc(OC)ccc3n2C)cc1	83.6% (inactive)	95.5% (inactive)	104% (inactive)	102% (inactive)	78.9% (inactive)	95.8% (inactive)	102% (inactive)	95% (inactive)	–
N#CSCc1ccc(Cl)c(CSC#N)c1	57.5% (inactive)	14.1% (inactive)	3.85% (active)	20.4% (inactive)	16.1% (inactive)	13.6% (inactive)	51.5% (inactive)	28.2% (inactive)	–
CC(=O)ON=C1C=CC(=C(C#N)c2ccccc2)C=C1	42.3% (inactive)	50.7% (inactive)	-2.19% (active)	6.41% (active)	15.5% (inactive)	-13.1% (active)	88.3% (inactive)	-48.2% (active)	–
COc1ccccc1OC(=O)Oc1ccccc1OC	123% (inactive) and 100% (inactive)	97% (inactive)	112% (inactive) and 96% (inactive)	94.6% (inactive) and 92.8% (inactive)	96.1% (inactive) and 88.8% (inactive)	99.9% (inactive) and 101% (inactive)	102% (inactive) and 94.6% (inactive)	107% (inactive) and 98% (inactive)	–
O=C(O)c1ccc2c3c(ncnc13)-c1ccccc1C2=O	101% (inactive)	33.8% (inactive)	-60% (active)	87.7% (inactive)	50.9% (inactive)	91.2% (inactive)	-58.5% (active)	46.5% (inactive)	–
CCCCCCCCCCCCCCCCCCOP(=O)([O-])OC1CC[N+](C)(C)CC1	-18.4% (active) and 2.5% (active)	24.3% (inactive) and -14.9% (active)	15.8% (inactive) and -67.3% (active)	46.3% (inactive) and 25% (inactive)	38.5% (inactive) and 18.4% (inactive)	19.5% (inactive) and -41.9% (active)	5.08% (active) and -75.7% (active)	-44.2% (active) and -95.1% (active)	–
CN(C)C(=O)SC1=C(c2c(Cl)cccc2Cl)C(=O)c2ccccc21	-71.9% (active)	87.2% (inactive)	-13% (active)	-83.9% (active)	-43.6% (active)	-64.6% (active)	114% (inactive)	99.4% (inactive)	–
CC1OC(OC2C(OC3CCC4(C)C(CCC5(C)C4CC=C4C6CC(C)(C)CCC6(CO)C(O)CC45C)C3(C)C)OC(C(=O)O)C(OC3OC(COC4OC(CO)C(O)C(O)C4O)C(O)C(O)C3O)C2O)C(O)C(O)C1O (configuration not stated)	-72.7% (active)	-92.5% (active)	-85.3% (active)	-64.2% (active)	-67.7% (active)	-88% (active)	-81.9% (active)	-70.9% (active)	–
CCCCCCCCCCCCCCCCN(CC)CC	2.05% (active)	-36.8% (active)	-80.8% (active)	-69.1% (active)	-68.6% (active)	-52.5% (active)	-97.1% (active)	-57% (active)	–
CN(C)c1ccc(N=Nc2cccc3ccccc23)cc1	22.2% (inactive)	76.8% (inactive)	98.8% (inactive)	98.6% (inactive)	14.2% (inactive)	75.2% (inactive)	69.2% (inactive)	94.2% (inactive)	–
N#CSCc1c(Cl)cccc1Cl	79.9% (inactive)	88.4% (inactive)	29.6% (inactive)	34.7% (inactive)	33.3% (inactive)	4.1% (active)	70% (inactive)	48.1% (inactive)	–
CC(C)(C)c1ccc(O)c(C2CCCCC2)c1	108% (inactive)	127% (inactive)	117% (inactive)	99.6% (inactive)	101% (inactive)	95% (inactive)	111% (inactive)	91.1% (inactive)	–
S=C(NCCNC(=S)[S][Sn]([c]1ccccc1)([c]1ccccc1)[c]1ccccc1)[S][Sn]([c]1ccccc1)([c]1ccccc1)[c]1ccccc1	-75.7% (active)	-78.8% (active)	-88% (active)	-97.5% (active)	-99.8% (active)	-82.8% (active)	-82.4% (active)	-99.4% (active)	–
O=C(/C=C\c1cc(Br)ccc1O)/C=C/c1cc(Br)ccc1O	6.69% (active)	-12.3% (active)	-47.9% (active)	-43.4% (active)	6.18% (active)	-97.8% (active)	-74.4% (active)	-71.5% (active)	–
O[C@H]1[C@H]2c3cc4c(cc3CN3CCC(=C[C@@H]1O)[C@H]23)OCO4	34.5% (inactive)	71.2% (inactive)	32.5% (inactive)	30.4% (inactive)	11.7% (inactive)	13.5% (inactive)	18.9% (inactive)	21.2% (inactive)	–
